Consider 39 sequences from the supplement of paper PMC6555819.

The test system of this experiment is PXR homodimer (NR concentration 270 nM). The experiment in a line: PBM binding z-score (relative to random genomic background probes); higher = stronger binding; sequences stand for … in GC…GCGATTGACAGCGTAGAATGAAGG
A digest of the protocol:
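Binding z-scores were set against random background probes. The data came from custom Agilent 4×180K protein-binding microarrays carrying double-stranded probes with 34-nt variable regions, incubated 1 h with ligand-free nuclear receptor dimers. Partner-specific antibodies detected binding, and scanned fluorescence was regression-normalized.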
The sequence TCTTGTAGATTAGCAGGTTAAGAAAGCTGGCCAA displayed a PBM binding z-score of 0.0335.

CGAACTAGGTCAGAACAGGACAGTGAAGGATGAT returned a PBM binding z-score of -0.0517. The value for CCTACTGGCCCAAAGGTCATTGATTCCAATGCTC was 0.894; that for CGAACCAGGGCATGAGTTGATAGCAAATGCCGAT was -0.0221. The figure for TTCCCAAGGTGAAAGGTCGTTGATGCACGCCTTG is 0.342; for CCTGCTACGTCATGGTCAGCTAATCTACAGTATG it is -0.428; for TCGAGTAGGTTACCAATGAGGCATTCAGCTTTCT it is -0.892. The figure for AGTCAAAGTTCATCTAGGTAACGTACGATATGCT is 6.7; for TCTAGGTGGTCACGGAGGTCACACACGACGGGTA it is 0.948. For the sequence ACTAGCAGGCCAAGGGTCACCCAAGATTAGTCCG, the PBM binding z-score is -0.00443. The figure for GATACAGTGTCAGCTAGAGGCCAGAGTATGGAAA is -0.0774; for CCTTCTGGGCCATCAGGTCATTGATATCAACGTT it is 0.618. The value for TCTTGTAGATAAACAGGAGGTTAAGAAAGATCGA was -0.0168. The value for CCTACTGGGCCAAGGGTCATTGATTCCAATGCTC was -0.275. GCTTGGAGATCAAGGTTAAGAAAGACTAAGCTAA yielded a PBM binding z-score of -0.313.

In turn, ATCTCTAGGTAAGACTCAGTTCAGCGAAGAACGC gave a PBM binding z-score of 1.37. The value for TCTAGTTTGTCACGGAGGTCACACACGACGGGTA was 1.91; that for TCTGGTAGATCAAGCAGGTTAAGAAAGCCTGAGT was 0.156. TTACCAAGGTGAGCTGAGGCCGTTGATCCAACTC came in with a PBM binding z-score of -0.968. The value for TCTTGTAGCTCAATAGAGGTTAAGAAAGTGCGCT was -0.163; that for ATCTCTAGGGAACCAAGTTCAGTGAATGCCGAAC was 1.73; that for TCTATTAGTTGAAGGACAACCGACGAGTCCGTTT was 1.09. Consider ACTAGCAGGCCAAGTTGGGGTCACTCAAACAAAG, for which the PBM binding z-score was 1.2.

For TTACCAATGTGAGCTGAGGTCGTTGATCCAACTC, the PBM binding z-score came to 0.562. The value for TCATATAGGTAATACAGGTGAAAATCGGCATCTA was 0.486; that for TCTGCTAGGTCTGTTGGTCAGCTAACGAGCTGCC was -0.379; that for TCTAGTTGGTCACGGAGGTCAAACACGACGGGTA was 2.87.

Sequence TCATTTAGGTAAAAGGTGAAAGTCGGTGTGGTAA came in with a PBM binding z-score of 0.93. Sequence CGTCCAAGGTCAGAGAGGGCAGTGAATGCCGAGT came in with a PBM binding z-score of 6.38. The value for AATACAGGGTCACTAGGCCAGACTAGGTACGAAT was 0.374. The figure for ACTTACGGGCCAACGAGGTTATAGCACGCGTATA is 0.334; for CACCCTAGGTCAGGGCCAGTATAGGAGGAACGTT it is 0.00908. The figure for CGAACTAGGTCGTTGACAGGACAGTGAATAGTAA is -0.188; for TCGAGTAGGTTACCAAAGGGGCATTCAGCTTTCT it is -0.508. For the sequence TCTTGTAGACCAGCAGGTTAAGAAAGCTGGCCAA, the PBM binding z-score was -0.534. Regarding CCTATTAGTTGACCATAAGGGCAGCCGAAGCTCG, the PBM binding z-score was found to be 0.575. The value for CATACATGGTCAGCTAGGCCAGAGTAGGGACGGC was -0.583; that for TCTTGTAGATCAATAGAGTTTAAGAAAGTGCGCT was 0.847. The figure for AGAATGAGGTTATACGTAGATAAGGGAAGAAAGT is 0.795.
